# Only some compounds are listed: those with a hit (about 17% of all), similar ones and a draw of the others.
# DT40 TDP1 no CPT – qHTS for Inhibitors of human tyrosyl-DNA phosphodiesterase 1 (TDP1): qHTS in cells in absence of CPT; 420,000 compounds, 15% hits; Potency, µM (series often up to 46.2 µM), inactives show at the highest dose activity change, negative = growth inhibition, actives largely listed as inhibitors; DT40 Tdp1-/- hTDP1 cells, no CPT, ATP luminescence, 48 h; AID 686978, 2013; note: % is set by controls: 0 for no effect and ±100 for the full control effect; nearly all actives have a fitted effect of over 55% in size
#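 Luminescent ATP content (CellTiter-Glo) served as the growth readout. Knockout chicken DT40 cells expressing human TDP1 were exposed to compounds without camptothecin for a minimum 48 hr at 37 °C.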
# HT1080-NT tox – qHTS for induction of synthetic lethality in tumor cells producing 2HG: qHTS for the HT-1080-NT fibrosarcoma cell line. Potency, µM (highest dose often 46.1 µM), inactives show at the top dose activity, negative = less viability, usual class: cytotoxic. HT-1080-NT fibrosarcoma viability, CellTiter-Glo ATP luminescence, 48 h. 360,000 compounds, 1.6% hits;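 note: NT is the 2HG producing partner of a matched IDH1 knockdown line; 0% = DMSO-treated cells and -100% = media-only wells without cells; nearly all actives have a fitted effect of over 55% in size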
#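 750 cells/well, RPMI + 5% FBS; 2 h settle, compound pin-transfer, 48 h at 37 degrees C. CellTiter-Glo 10 min RT, luminescence. Normalized to DMSO and media-only wells.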
# HT1080 IDH1KD tx – qHTS for induction of synthetic lethality in tumor cells producing 2HG: qHTS for the HT-1080-IDH1KD cell line. HT-1080 IDH1 knockdown viability, ATP luminescence, 48 h. Potency, µM (doses to about 46.1 µM), for inactives: at the highest dose activity, negative = toxicity, most hits filed as cytotoxic. 360,000 compounds, 2% hits. AID 686971, 2013;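 note: 0% = DMSO wells and -100% = cell-free medium wells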
#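 In this qHTS, HT-1080 cells depleted of IDH1 are exposed for 48 h at 37 °C to compound titrations. Toxicity is scored from CellTiter-Glo luminescence, with DMSO as full viability and medium alone as none.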
# TGFb SMAD3 inh – qHTS for Inhibitors of TGF-b. 410,000 compounds, 1.2% hits. Potency, µM (doses to about 46.1 µM), for inactives: at the highest dose activity, negative = inhibition, most hits filed as inhibitors. HepG2 CAGA-GFP TGF-b/SMAD3 reporter, GFP fluorescence, 18 h; TGF-beta stimulated, 500 pg/mL final. AID 588855, 2011; note: % is set by controls: 0 for no effect and ±100 for the full control effect; nearly all actives have a fitted effect of over 65% in size
#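 GFP signal (ex488/em500-530) from TGF-beta-stimulated HEPG2 CAGA-GFP cells, 500 pg/mL final, 18 h at 37 degrees C in DMEM plus 1% FBS, normalized to unstimulated and DMSO-stimulated controls.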
# HepG2 tox – qHTS for Inhibitors of TGF-b: Cytotox Counterscreen. HepG2 CAGA-GFP viability, ATP luminescence, 18 h. Potency, µM (series often up to 46.1 µM), without a hit: at the top dose activity change, negative = cytotoxicity, most hits filed as cytotoxic. 410,000 compounds, 0.76% hits. AID 588856, 2011
#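 CellTiter-Glo luminescence gave cytotoxicity after 18 hours at 37 degrees C. The cells were HepG2 CAGA-GFP in 1% FBS DMEM, stimulated with 500 pg/mL TGF-beta after compound addition. %Activity was normalised to no-cell wells (complete cell-killing) and DMSO (no toxicity), and curves were fitted and classified.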
# DT40 TDP1 CPT – qHTS for Inhibitors of human tyrosyl-DNA phosphodiesterase 1 (TDP1): qHTS in cells in presence of CPT. Potency, µM (doses to about 46.2 µM), without a hit: at the highest dose activity change, negative = growth inhibition, most hits filed as inhibitors. 420,000 compounds, 12% hits. chicken DT40 Tdp1-/-;hTDP1 cells + 20 nM CPT, ATP luminescence, 48 h; note: % is set by controls: 0 for no effect and ±100 for the full control effect; nearly all actives have a fitted effect of over 55% in size
#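 Chicken DT40 Tdp1-/- cells stably complemented with human TDP1 were seeded at 400 cells/well in medium containing 20 nM camptothecin, exposed to pin-transferred compounds, and grown at 37 °C for at least 48 hr. Viability was read as ATP luminescence.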
# Active calls of the source: *; ? = inconclusive; . = not tested or not shown; [ ] = dose if it differs, or a comment. Calls come from the whole dose curve; as a rule, active = well fitted curve in the direction sought with a large enough effect; inconclusive = small, poorly fitted or top-dose-only effect, or another doubt; inactive = no such curve, though single readings can be large; an effect the other way counts as inactive or inconclusive. Potency is the fitted concentration of half-maximal effect.
SMILES,DT40 TDP1 no CPT,HT1080-NT tox,HT1080 IDH1KD tx,TGFb SMAD3 inh,HepG2 tox,DT40 TDP1 CPT
O=C(NCCc1csc2nc(-c3ccc(F)cc3)nn12)c1ccco1,16µM*,.,.,2%,-9%,?
Cc1cc(O)cc(O)c1-c1onc(C(F)(F)F)c1-c1cscn1,10µM*,-13%,-17%,?,-31%,18µM*
Cc1ccc(C(=O)c2cn(Cc3cc(C)ccc3C)c3nc(C)ccc3c2=O)cc1,21µM*,.,.,?,-37%,?
CC(=O)N1CCCc2cc(S(=O)(=O)N3CCC(C)CC3)ccc21,-4%,9%,12%,?,-21%,3%
O=C(CCCN1C(=O)/C(=C/c2ccccc2Cl)SC1=S)Nc1cccnc1,16µM*,-2%,0%,-1%,-1%,4.6µM*
Cc1ccc(C(=O)N2CCN(CCc3ccncc3)CC2)cc1,-3%,.,.,2%,-2%,7%
CCC(C(=O)OCC(=O)Nc1ccc(C)c(S(=O)(=O)N2CCOCC2)c1)c1ccccc1 (centres undefined),?,-5%,0%,5%,-10%,12µM*
O=C(CC1C(=O)NCCN1C(=O)Nc1ccccc1)Nc1cccc(Cl)c1 (centres undefined),8%,-5%,-3%,-4%,-7%,0%
COc1cccc2c(=O)c3c(oc12)CCCC3,-19%,-12%,-2%,-9%,-8%,-6%
CCc1ccc(S(=O)(=O)c2nnn3c2nc(N2CCCC(C)C2)c2cc(Cl)ccc23)cc1 (centres undefined),7.3µM*,.,.,13%,-5%,?
COC(=O)c1ccc(C(=O)Nc2cc(Cl)ccc2Cl)cc1NC(=O)c1ccc(N(C)C)cc1,?,5%,-7%,17%,1%,26µM*
COc1ccc(Cn2c(CO)cnc2SCc2ccc(C)cc2)cc1,?,.,.,?,-28%,18µM*
CC1(C)CC(=O)C2=C(C1)c1c(ccc3ccccc13)NC2c1ccc(Br)o1 (centres undefined),21µM*,?,?,-20%,20µM*,?
COCC1CCN(Cc2cn(Cc3ccccc3)nc2-c2cc3ccccc3o2)CC1,-25%,-11%,?,-7%,-15%,?
Cc1cc(-c2ccccc2)n2nc(-c3cccc(Br)c3)cc2n1,?,.,.,-3%,-6%,?
O=C(Nc1nnc(C2=COCCO2)o1)c1ccc(Cl)cc1,?,-1%,-30%,21%,-7%,16µM*
O=C(Cc1ccc(Cl)cc1)NO,?,-6%,7%,.,.,?
Cc1ncc([N+](=O)[O-])n1S(=O)(=O)c1ccc2c(c1)OCCO2,-27%,18%,15%,-13%,-10%,1%
Cc1ccc(NC(=O)c2nc[nH]c2C(=O)NCCCCCCNC(=O)c2[nH]cnc2C(=O)Nc2ccc(C)cc2)cc1,?,3%,9%,6%,1%,?
Cc1ccc(Cl)cc1N1CCN(C(=O)Cn2nc(C)n3c(cc4sccc43)c2=O)CC1,21µM*,.,.,?,-12%,18µM*
